Experimental data as given in PubChem BioAssay (NCI).
Values joined by “and” are separate entries in the source; they are usually repeats but may differ in a detail not shown here. Equal entries are not always repeated. Compounds without any hit were thinned out: in the full panel of roughly 83,000, 20% have a hit.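 For each line, cells grew in 96-well plates with the test compound present at a single concentration for 48 hours.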 A number with no mark means an inactive call. Active and inactive are the calls of the source. How the source made its calls: active means growth percent below 10; inactive means the rest.

What follows are molecules tested on MDA-MB-468 breast (assay: NCI-60 one-dose screen, 48 h (100 = growth as untreated, 0 = no growth, -100 = all killed)). Details: 10 µM unless noted.

**Q.** For `COc1cccc(-c2cc3c(O)cc(C#N)cc3[nH]2)c1`, which growth is on record?
**A.** Its growth is 102%.

**Q.** How did the growth turn out when `Cc1cc(N/N=C/c2nc(-c3ccc(Br)cc3)oc2C)c2cc(Cl)ccc2n1` was run?
**A.** Its growth is 25.8%.

**Q.** Which growth does the source give for `CC(=O)OCC1OC(OC2=C(CC=C(Cl)Cl)C(=O)c3ccccc3C2=O)C(OC(C)=O)C(OC(C)=O)C1OC(C)=O` (stereo not given) here?
**A.** Its growth is -61.7% (active).

**Q.** For `Cc1ccc(C(=O)Nc2ccc(CN3CCN(C)CC3)c(C(F)(F)F)c2)cc1C#Cc1cnc(N)c2ccccc12`, which growth is on record?
**A.** Its growth is -61.7% (active).

**Q.** `O=C(Cc1ccc(NC(=O)c2cccc(Cl)c2)cc1)NCc1ccccc1` was tested. Which growth did it give?
**A.** The growth was 39%.

**Q.** How did the growth turn out when `CC(=O)Oc1cccc(S(=O)(=O)n2cc(C(=O)C(=O)Nc3ccncc3)c3ccccc32)c1` was run?
**A.** Its growth is 7.5% (active).

**Q.** Which growth does the source give for `CCOC(=O)c1c(NC(=O)c2ccc(C(C)(C)C)cc2)sc2cc(OCCN3CCCCC3)ccc12` here?
**A.** The growth was 85.8%.

**Q.** `COc1cc2c(c3c1c(=O)c1cccc(F)c1n3C)C=CC(C)(C)O2` was tested. Which growth did it give?
**A.** The growth was 42.7%.

**Q.** For `NC(=O)c1cccc(N2Cc3ccccc3OC3=C2C(=O)c2c(O)ccc(O)c2C3=O)c1`, which growth is on record?
**A.** Its growth is -21.4% (active).

**Q.** For `NC(=O)c1c(NC(=O)c2ccccn2)sc2c1CCC(=O)C2`, which growth is on record?
**A.** Its growth is 6.36% (active).

**Q.** How did the growth turn out when `O=C(NC1CCCCC1)C(c1cccs1)N(CCc1ccccc1)C(=O)c1ccco1` (stereo not given) was run?
**A.** The growth was 94.1%.

**Q.** `CN1CCC(CNc2cc(C3(C(=O)Nc4cc(C(=O)Nc5ccc(Cl)c(C(F)(F)F)c5)ccc4F)CC3)ncn2)CC1` was tested. Which growth did it give?
**A.** Its growth is -7.58% (active).

**Q.** For `Nc1nc(N)c2c(n1)NC(c1ccc(F)cc1)CC(c1ccc(Nc3nc(NCCO)nc(Nc4ccc(Cl)cc4)n3)cc1)=N2` (stereo not given), which growth is on record?
**A.** The growth was -68.5% (active).

**Q.** With `CC(NNC(=S)N1CCCCCC1)c1ccc2ccccc2n1` (stereo not given) as the molecule, how does the growth read?
**A.** Its growth is 30.3%.

**Q.** Which growth does the source give for `CN1CCN(c2ccc(Nc3nc(NCCCNS(=O)(=O)c4cccc5ccccc45)c4sccc4n3)cc2)CC1` here?
**A.** Its growth is -70.5% (active).

**Q.** Which growth does the source give for `COc1ccc(S(=O)(=O)n2cc(C3OC(c4cc(OC)c(OC)c(OC)c4)=NN3C(C)=O)c3ccccc32)cc1OC` (stereo not given) here?
**A.** Its growth is 105%.

**Q.** How did the growth turn out when `Cn1c(=O)c2c(ncn2CC(=O)Nc2ccc(S(N)(=O)=O)cc2)n(C)c1=O` was run?
**A.** The growth was 102%.

**Q.** With `COc1cc(C2C3=C(COC3=O)Nc3c2ccc2c3CCCC2)cc2c1OCO2` (stereo not given) as the molecule, how does the growth read?
**A.** The growth was -6.39% (active).

**Q.** How did the growth turn out when `COC(=O)c1ccc(C(=O)Nc2ccccc2N)cc1` was run?
**A.** Its growth is 44%.

**Q.** How did the growth turn out when `O=C1[C@H]2Cc3c([nH]c4ccccc34)[C@H](c3ccc(Cl)cc3)N2C(=O)CN1C1CCN(Cc2c(Cl)cccc2Cl)CC1` was run?
**A.** The growth was 57.5%.

**Q.** `COc1ccc(Sc2ccc3[nH]c(=O)nc(N)c3c2)cc1` was tested. Which growth did it give?
**A.** Its growth is 92.7%.

**Q.** Which growth does the source give for `COc1ccc(C(OCC2OC(n3ccc(NC(=O)c4ccccc4)nc3=O)C(O)C2O)(c2ccccc2)c2ccccc2)cc1` (stereo not given) here?
**A.** Its growth is 45.9%.

**Q.** How did the growth turn out when `CNC(=O)c1cc(Oc2ccc(NC(=O)Nc3ccc(Cl)c(OC(F)(F)F)c3)c(F)c2)ccn1` was run?
**A.** Its growth is 14.7%.

**Q.** For `COc1cc(C(=O)c2cc(C(C)=O)c3c4ccccc4ccn23)cc(OC)c1OC`, which growth is on record?
**A.** The growth was 42.1%.

**Q.** For `CCN(C(=O)N1CCN(c2cc3c(cc2F)c(=O)c(C(=O)O)cn3C2CC2)CC1)c1nc(-c2ccccc2)cs1`, which growth is on record?
**A.** Its growth is 13%.

**Q.** With `COc1ccc(/C=c2\sc3n(c2=O)C2C(NN=3)N(C)C(=O)N2C)cc1` (stereo not given) as the molecule, how does the growth read?
**A.** The growth was -8.89% (active).

**Q.** How did the growth turn out when `N/C(=N\c1nc2c(Cl)cc(Cl)cc2s1)C(Cl)(Cl)Cl` was run?
**A.** Its growth is -48.6% (active).

**Q.** How did the growth turn out when `COc1ccc(/C=C/c2nc3ccccc3nc2/C=C/c2ccc(OC)cc2)cc1` was run?
**A.** The growth was 88.1%.

**Q.** `C[C@@H]1CC[C@@H]2[C@@H]1[C@H](OC(=O)/C=C/c1ccccc1)[C@]1(C3CCCCC3)C[C@@H](OC(=O)CO)[C@@]2(C)O1` was tested. Which growth did it give?
**A.** Its growth is 74.1%.

**Q.** With `COc1ccc(-c2nn(-c3ccc(S(C)(=O)=O)cc3)cc2/C=N/O)cc1` as the molecule, how does the growth read?
**A.** The growth was 117%.

**Q.** For `Cc1cccc2c1C[C@@]1(C2=O)C(c2ccc(C(C)(C)C)cc2)=NOS1=O` (stereo not given in full), which growth is on record?
**A.** Its growth is 88.2%.

**Q.** For `COC(=O)[C@H]1CCCN1C[C@@H](O)CN1C(=O)/C(=C\c2cc(OC)c(OC)c(OC)c2)c2ccccc21`, which growth is on record?
**A.** The growth was 111%.

**Q.** For `CCCCOc1ccc(Nc2cc(Cl)ccc2C(=O)O)cn1`, which growth is on record?
**A.** Its growth is 99.6% and 103%.

**Q.** For `Clc1ncnc2scc(C3COc4ccccc4O3)c12` (stereo not given), which growth is on record?
**A.** Its growth is -3.8% (active).

**Q.** For `C/C(=C(/c1ccccc1)c1ccc(OCC(O)CNCCN2CCOCC2)cc1)c1ccccc1` (stereo not given), which growth is on record?
**A.** Its growth is 53.1%.

**Q.** For `COc1ccc(-n2c(-c3ccc(NC(=O)CCCl)cc3)nnc2-c2cc(OC)c(OC)c(OC)c2)cc1`, which growth is on record?
**A.** Its growth is -11.1% (active).

**Q.** `O=C(Nc1ccccc1)Oc1cccc2cccnc12` was tested. Which growth did it give?
**A.** Its growth is 96.9%.

**Q.** How did the growth turn out when `O=C(O)c1ccccc1C(=O)OC1CCCC2CCCC21` (stereo not given) was run?
**A.** Its growth is 102%.

**Q.** With `CC(C)OC(=O)N1CCOCC1` as the molecule, how does the growth read?
**A.** Its growth is 97.2%.

**Q.** How did the growth turn out when `O=C1/C(=C/C=C/c2ccco2)SC(=S)N1c1ccccc1` was run?
**A.** Its growth is -9.4% (active).
